# Source: PubChem BioAssay (Tox21)
# Records with an inconclusive call do not appear. The source made the active and inactive calls. Calls come from the whole dose curve; as a rule, active = well fitted cell-killing curve with a large enough effect in the repeat runs; inconclusive = weak or mixed curves, or effect the other way; inactive = flat fitted curve, though single readings scatter.
# Test: qHTS assay to identify small molecule agonists of the TGF-beta/Smad signaling pathway - cell viability counter screen (AID 1346829); note: top concentration of the series differs between compounds; nearly all actives have a fitted effect of over 45% in size
# Conditions: SBE-bla HEK293T viability, CellTiter-Glo luminescence, 5 h; series mostly up to 76.8 µM; activity change, negative = cytotoxicity: at the top concentration
# Source text: National Center for Advancing Translational Sciences [NCATS]
# NIH Chemical Genomics Center [NCGC]
# U.S. Environmental Protection Agency [EPA]
# National Institutes of Environmental Health Sciences [NIEHS]
# National Toxicology Program [NTP]
# U.S. Food and Drug Administration [FDA]
# Transforming growth factor beta (TGF-beta) superfamily consists of a large number of structurally related dimeric proteins that act as hormones or local mediators in regulating a wide range of biological functions. This superfamily includes TGF-betas themselves, the bone morphogenetic proteins (BMPs) and the activins. These ligands induce oligomerization of serine/threonine receptor kinases and phosphorylate the cytoplasmic signaling molecules of Smad protein family. CellSensor SBE-bla HEK 293T cell line (Life Technologies, Carlsbad, CA), responsive to TGF-beta was used to screen Tox21 10K compound library for identification of agonists/antagonists of the Smad signaling pathway. This cell line contains a beta-lactamase reporter gene under control of the Smad binding element (SBE) stably integrated into HEK 293T cells. Also cytotoxicity of the compounds was tested in parallel by measuring the cell viability using CellTiter-Glo assay system in the same wells.
# Tox21 Assay Protocol Summary:
# SBE-bla HEK 293T cells were dispensed at 4,000/well in 6 uL of assay medium into black wall/clear-bottom 1536-well plates using a Multidrop Combi (ThermoFisher Scientific, Waltham, MA) dispenser. After the assay plates were incubated at 37 C and 5% CO2 for an overnight, 23 nL of compounds dissolved in DMSO, positive controls or DMSO only was transferred to the assay plate by a Pintool station (Kalypsys, San Diego, CA). The assay plates were incubated at 37 C and 5% CO2 for 5 hr. One uL of LiveBLAzer B/G FRET substrate (Life Technologies) was added using a Flying Reagent Dispenser (FRD, Aurora Discovery, San Diego, CA) and the plates were incubated at room temperature for 2 hr. Fluorescence intensity (405 nm excitation, 460 nm and 530 nm emissions) was measured using an Envision plate reader (PerkinElmer, Shelton, CT). For cytotoxicity read, 4 uL of CellTiter-Glo reagent (Promega Corporation, Madison, WI) was added to each well of the assay plates using FRD. After 30min incubation at room temperature, the luminescence intensity was measured using ViewLux plate reader (PerkinElmer).
# % is set by controls: 0 for no effect and ±100 for the full control effect.
row,SMILES,"activity change, negative = cytotoxicity"
1,COC(=O)C1=C(C)NC(C)=C(C(=O)OCC(C)=O)C1c1ccccc1[N+](=O)[O-] (stereo not given),0.918% [at 35.3 µM] (inactive)
2,CCCCCCC(CCCCCCCCCCC(=O)OCC(COC(C)=O)OC(C)=O)OC(C)=O (stereo not given),8.76% [at 35.3 µM] (inactive)
3,COCc1ccc(COC)cc1,3.55% (inactive)
4,C#CC(O)C(CC)CCCC (stereo not given),-8.78% (inactive)
5,CO[Si](CCCNCCC[Si](OC)(OC)OC)(OC)OC,4.2% (inactive)
6,CCCCC=O,0.89% (inactive)
7,CC1(C)SC(C)(C)SC(C)(C)S1,3.93% (inactive)
8,Cc1c(F)cc2c(=O)c(C(=O)O)cn3c2c1CCC3C (stereo not given),-2.45% [at 35.3 µM] (inactive)
9,c1ccc(SCCSc2ccccc2)cc1,0.568% (inactive)
10,CSc1nc(NC2CC2)nc(NC(C)(C)C)n1,1.5% (inactive)
11,C#CC(O)CCCCC (stereo not given),14.1% (inactive)
12,CCCCNc1ccccc1,-5.1% (inactive)
13,COc1cc(C(=O)N2CCOCC2)cc(OC)c1OC,5.22% [at 35.3 µM] (inactive)
14,CCCC(C)C(=O)O (stereo not given),-7.54% (inactive)
15,Cc1cc(C)c(NC(=O)CN(CC(=O)O)CC(=O)O)c(C)c1Br,0.385% [at 35.3 µM] (inactive)
16,COc1cc(CCC(C)=O)ccc1O,-3.66% (inactive)
17,CC(=O)O[C@H](CC(=O)[O-])C[N+](C)(C)C,2.74% (inactive)
18,Nc1cc(C(Cl)=C(Cl)Cl)c(S(N)(=O)=O)cc1S(N)(=O)=O,-5.36% [at 35.3 µM] (inactive)
19,Cc1ccc(Nc2ccc(O)c3c2C(=O)c2ccccc2C3=O)cc1,3.56% (inactive)
20,CC/C=C\CCCCO,5.04% (inactive)

row,SMILES,"activity change, negative = cytotoxicity"
1,CCCCc1ccc2cccc(S(=O)(=O)O)c2c1,-5.77% (inactive)
2,NS(=O)(=O)c1cc2c(cc1Cl)NC(CSCc1ccccc1)=NS2(=O)=O,6.35% [at 35.3 µM] (inactive)
3,CC1=CC(=O)CCC1,14.5% (inactive)
4,NC(=O)c1ncn([C@@H]2O[C@H](CO)[C@@H](O)[C@H]2O)c1O,-10.5% [at 35.3 µM] (inactive)
5,C=CCOc1nc(OCC=C)nc(OCC=C)n1,-4.68% (inactive)
6,CC(C)CCCCCCN,11.2% (inactive)
7,Cc1ccccc1Br,-10.2% (inactive)
8,CC(C)(O)c1ccccc1,-0.0712% (inactive)
9,CC(C)c1cccc(C(C)C)c1N,2.39% (inactive)
10,CCCc1ccc(N)cc1,6.75% (inactive)
11,CC1=CCC2C(C1)C2(C)C (stereo not given),-0.747% (inactive)
12,COc1ccc(N=[N+]([O-])c2ccc(OC)cc2)cc1,1.92% (inactive)
13,CCCCCOC(=O)Nc1nc(=O)n([C@@H]2O[C@H](C)[C@@H](O)[C@H]2O)cc1F,-7.37% [at 35.3 µM] (inactive)
14,C=C(C)C(=O)OCCCCCCCCCCCCCCCCCC,16.7% [at 15.8 µM] (inactive)
15,OCc1ccccn1,-9.68% [at 35.3 µM] (inactive)
16,OCC(O)[C@@H](O)[C@H](O)[C@H](O)CO[C@H]1O[C@H](CO)[C@@H](O)[C@H](O)[C@H]1O (stereo not given in full),-0.65% (inactive)
17,CCCCCN(CCCCC)C(=O)C(CCC(=O)O)NC(=O)c1ccc(Cl)c(Cl)c1 (stereo not given),1.2% [at 35.3 µM] (inactive)
18,Nc1nc(F)nc2c1ncn2[C@@H]1O[C@H](CO)[C@@H](O)[C@@H]1O,-4.25% [at 35.3 µM] (inactive)
19,CN(C)CCn1nnnc1SCC1=C(C(=O)O)N2C(=O)[C@@H](NC(=O)Cc3csc(N)n3)[C@H]2SC1,1.62% [at 35.3 µM] (inactive)
20,NS(=O)(=O)c1cc2c(cc1C(F)(F)F)NC(Cc1ccccc1)NS2(=O)=O (stereo not given),-3.44% [at 35.3 µM] (inactive)
